According to PubChem BioAssay (NCATS):
Several values for one entry are separate records, joined by “and”; a condition that tells them apart may be missing. Identical values can stand only once. Values without a mark were called inactive. Inconclusive results are not listed. Entries that show only a call come without a potency. Activity calls are given as the source filed them. Unless noted, calls follow the shape of the dose curve; as a rule, active = well fitted curve in the direction sought with a large enough effect; inconclusive = small, poorly fitted or top-dose-only effect, or another doubt; inactive = no such curve, though single readings can be large; an effect the other way counts as inactive or inconclusive.

How the values were obtained:
[1] = qHTS assay for small molecule disruptors of the mitochondrial membrane potential - 1 hr assay (AID 651754; calls by dose curve; also: nearly all actives have a fitted effect of over 35% in size; also: potency is read from the fitted curve at half-maximal effect)
How it was run: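 Loss of mitochondrial potential shifts the cationic dye from red mitochondrial aggregates to green cytoplasmic monomers. Cells (HepG2) are treated with compound for 1 hr before a 30 min dye incubation at 37C.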

[2] = qHTS assay for small molecule disruptors of the mitochondrial membrane potential - 5 hr assay (AID 651755; calls by dose curve; also: nearly all actives have a fitted effect of over 40% in size; also: potency is read from the fitted curve at half-maximal effect)
How it was run: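 Read-out: ratiometric Mito-MPS fluorescence, green monomer (ex 490/em 535) vs red mitochondrial aggregate (ex 540/em 590). HepG2 cells treated 5 hr at 37C before 30 min dye loading.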

[3] = qHTS assay for environmental chemicals that activate the Aryl hydrocarbon Receptor (AhR) signaling pathway (AID 651777); settings: 1A2-DRE human hepatoma cells, luciferase, 24 h; activation: active compounds read high; also: nearly all actives have a fitted effect of over 15% in size
How it was run: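 Concentration–response screening used 1,200 1A2-DRE cells per well, 24 hr compound exposure (37 C, 5% CO2), and One-Glo luminescence as the AhR-driven CYP1A2 reporter signal.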

[4] = target: Peroxisome proliferator-activated receptor alpha (Homo sapiens) (UniProt Q07869); assay: qHTS assay for small molecule agonists of the peroxisome proliferator-activated receptor alpha (PPARalpha) signaling pathway (AID 651778); settings: PathHunter PPARalpha complementation, chemiluminescence, 6 h; active compounds read high
Chain of Peroxisome proliferator-activated receptor alpha (Homo sapiens) (Q07869 whole entry, looked up, the tested form may be a part): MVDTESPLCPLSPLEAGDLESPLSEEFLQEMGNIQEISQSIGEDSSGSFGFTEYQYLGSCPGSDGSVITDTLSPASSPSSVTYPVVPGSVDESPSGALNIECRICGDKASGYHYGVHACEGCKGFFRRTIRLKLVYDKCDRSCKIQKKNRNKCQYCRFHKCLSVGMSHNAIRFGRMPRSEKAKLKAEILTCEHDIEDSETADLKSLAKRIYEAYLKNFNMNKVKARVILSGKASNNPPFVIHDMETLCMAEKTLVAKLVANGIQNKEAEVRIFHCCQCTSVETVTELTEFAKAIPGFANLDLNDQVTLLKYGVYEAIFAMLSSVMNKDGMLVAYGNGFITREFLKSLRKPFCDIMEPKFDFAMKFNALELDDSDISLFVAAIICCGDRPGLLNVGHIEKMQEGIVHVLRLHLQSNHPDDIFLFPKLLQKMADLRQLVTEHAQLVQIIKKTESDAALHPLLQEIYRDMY
How it was run: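 Enzyme-fragment complementation assay in which ligand-bound PPARalpha translocates and forms an active enzyme that generates chemiluminescence. Cells were plated overnight, exposed to compound for 6 hr at 37 C, and then given detection reagent for 60 min at room temperature.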

[5] = target: Nuclear receptor ROR-gamma (Homo sapiens) (UniProt P51449); assay: qHTS assay for small molecule antagonists of the retinoid-related orphan receptor gamma (ROR-gamma) signaling pathway (AID 651802);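 also: CHO cells with doxycycline-induced ROR-gamma expression; series mostly up to about 92 µM; nearly all actives have a fitted effect of over 60% in size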
Chain of Nuclear receptor ROR-gamma (Homo sapiens) (P51449 whole entry, looked up): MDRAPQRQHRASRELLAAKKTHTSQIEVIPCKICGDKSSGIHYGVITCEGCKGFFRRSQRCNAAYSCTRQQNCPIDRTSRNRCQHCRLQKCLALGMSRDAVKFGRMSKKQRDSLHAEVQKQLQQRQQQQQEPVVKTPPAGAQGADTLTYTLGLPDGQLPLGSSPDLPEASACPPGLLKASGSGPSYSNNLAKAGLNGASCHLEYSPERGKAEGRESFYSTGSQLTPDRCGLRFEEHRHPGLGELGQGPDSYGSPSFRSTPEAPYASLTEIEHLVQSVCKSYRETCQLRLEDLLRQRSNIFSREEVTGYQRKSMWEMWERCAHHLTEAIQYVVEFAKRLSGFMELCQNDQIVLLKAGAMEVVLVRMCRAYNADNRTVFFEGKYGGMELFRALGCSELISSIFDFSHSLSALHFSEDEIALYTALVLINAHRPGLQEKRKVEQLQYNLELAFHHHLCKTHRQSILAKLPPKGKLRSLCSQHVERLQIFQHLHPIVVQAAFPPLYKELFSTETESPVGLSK
How it was run: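 Steps: cells dispensed; compound or DMSO transferred by pin tool; doxycycline added to induce the ROR response element-driven luciferase; plates held 16hr at 37C; ONE-Glo added and luminescence measured.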

[6] = qHTS assay for small molecule agonists of the antioxidant response element (ARE) signaling pathway measured by Nrf2-dependant transcriptional activity (AID 720636; active = well fitted curve in the direction sought with a large enough effect in the repeat runs; an effect the other way counts as inactive or inconclusive;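 also: HepG2 cells with an ARE-driven luciferase reporter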)
How it was run: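 Attachment 6 hr at 37 C, then compound versus DMSO vehicle for 16 hr in ARE-luc HepG2 cells (1% dialyzed FBS); luminescence recorded 30 min after ONE-Glo addition at room temperature.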

[7] = qHTS assay for small molecule antagonists of the retinoid-related orphan receptor gamma (ROR-gamma) signaling pathway - cell viability counter screen (AID 720652; active = well fitted curve in the direction sought with a large enough effect in the repeat runs; an effect the other way counts as inactive or inconclusive;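 also: CHO reporter cells with doxycycline-induced ROR-gamma expression; series mostly up to about 92 µM; compound exposure lasted 16 hr before ATP read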)
How it was run: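 Steps: seed CHO cells bearing TET-inducible ROR and ROR response element-luciferase; rest 5 hr at 37 C; add compound, then doxycycline; incubate 16 hr; add CellTiter-Glo and read luminescence as ATP-based viability.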

[8] = qHTS assay for small molecule agonists of the antioxidant response element (ARE) signaling pathway measured by Nrf2-dependant transcriptional activity - cell viability counter screen (AID 720653; active = well fitted curve in the direction sought with a large enough effect in the repeat runs; an effect the other way counts as inactive or inconclusive); settings: ARE-bla HepG2 viability, CellTiter-Glo ATP luminescence, 16 h; active compounds read low
How it was run: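 ARE-bla HepG2 cells treated with compounds for 16 h at 37C; this counter screen measures viability as intracellular ATP by CellTiter-Glo luminescence after 30 min at room temperature.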

[9] = qHTS assay for cell viability of HEK293 cells (AID 743288); settings: ATP luminescence (CellTiter-Glo), 18 h, active compounds read low; also: nearly all actives have a fitted effect of over 50% in size
How it was run: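 Steps: plate 2,000 parental HEK293 cells per well; incubate ≥5 h, 37 C; add compounds in DMSO; incubate 18 h, 37 C; add CellTiter-Glo; wait 30 min at room temperature; read luminescence.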

[10] = qHTS assay for cell viability of the p53RE-bla HCT-116 cell line (AID 743292); also: nearly all actives have a fitted effect of over 55% in size
How it was run: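 Compound-exposed HCT-116 (p53RE-bla) cells, 4,000 per well, were kept 16 h at 37 C following a 5 h preincubation. Cell number was estimated from total ATP by CellTiter-Glo luminescence read after 30 min at room temperature.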

[11] = target: Nuclear receptor subfamily 1 group I member 2 (Rattus norvegicus) (UniProt Q9R1A7); assay: qHTS assay for small molecule activators of the rat pregnane X receptor (rPXR) signaling pathway (AID 651751; call rule not given here); settings: rPXR reporter cells, luciferase (One-Glo), 24 h
Chain of Nuclear receptor subfamily 1 group I member 2 (Rattus norvegicus) (Q9R1A7 whole entry, looked up): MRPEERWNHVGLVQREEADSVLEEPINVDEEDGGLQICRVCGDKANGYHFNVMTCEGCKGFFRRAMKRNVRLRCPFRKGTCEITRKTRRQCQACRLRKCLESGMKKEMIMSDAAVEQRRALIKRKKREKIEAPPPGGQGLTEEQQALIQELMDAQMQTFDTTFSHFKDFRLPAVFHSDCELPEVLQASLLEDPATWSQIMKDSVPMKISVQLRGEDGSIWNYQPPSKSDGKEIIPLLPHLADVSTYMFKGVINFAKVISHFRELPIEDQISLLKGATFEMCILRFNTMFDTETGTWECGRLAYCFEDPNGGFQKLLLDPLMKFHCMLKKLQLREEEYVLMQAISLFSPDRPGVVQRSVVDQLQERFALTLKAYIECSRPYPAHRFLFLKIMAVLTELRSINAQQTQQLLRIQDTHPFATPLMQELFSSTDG

[12] = qHTS assay for small molecule activators of the human pregnane X receptor (PXR) signaling pathway (AID 720659; call rule not given here)
[13] = target: Tumor necrosis factor (Homo sapiens) (UniProt P01375); assay: qHTS assay to identify small molecules that stimulate Tumor Necrosis Factor-alpha (TNF-alpha) secretion (AID 651757; active = well fitted curve in the direction sought with a large enough effect in the signal ratio; the % refers to the signal ratio)
Chain of Tumor necrosis factor (Homo sapiens) (P01375 whole entry, looked up): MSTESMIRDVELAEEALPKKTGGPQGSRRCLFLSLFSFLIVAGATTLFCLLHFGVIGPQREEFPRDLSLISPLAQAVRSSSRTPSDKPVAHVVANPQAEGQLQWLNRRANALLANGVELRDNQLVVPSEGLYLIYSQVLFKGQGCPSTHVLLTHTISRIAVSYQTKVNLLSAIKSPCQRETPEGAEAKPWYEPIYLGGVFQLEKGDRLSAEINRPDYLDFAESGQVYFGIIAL
How it was run: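 Human monocytic THP-1 cells are plated, treated with compound and held at 37 C for 17 hrs. Labeled anti-TNF-alpha antibody mixture is then added; after 3 hr at room temperature, TR-FRET signal reports secreted TNF-alpha.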

[14] = qHTS assay to identify small molecules that stimulate interleukin-8 (IL-8) secretion (AID 651758; active = well fitted activation curve with a large enough effect in the signal ratio; the % refers to the signal ratio)
How it was run: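 Compounds are added to THP-1 cells (2000 per well) and left 16 hrs at 37 C. A labeled anti-IL-8 antibody pair is then added, and IL-8 secretion is measured by time-resolved FRET after 1-3 hrs at room temperature.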

Row | Compound | Potency [1] | Potency [2] | activation [3] [%] | max response [4] | Potency [5] | outcome [6] | Potency [7] | max response [8] | max response [9] | Potency [10] | max response [11] | outcome [12] | Potency [13] | Potency [14]
1 | CCCCCO | inactive | inactive | 0.0119 | -2.11% | inactive | inactive | inactive | 3.66% | 0.87% | inactive | -1.89% | inactive |  | 
2 | O=C(O[C@@H](C(=O)O)[C@@H](OC(=O)c1ccccc1)C(=O)O)c1ccccc1 | inactive | inactive |  | 3.38% |  | inactive | inactive | -4.37% | 9.93% | inactive | 4.96% | inactive | inactive | 
3 | CCCCCCCCC | inactive | inactive | 0.0249 | -0.317% | inactive | inactive | inactive | 3.15% | 9.61% | inactive | 3.91% | inactive |  | inactive
4 | O=C1OC(=O)c2cc([N+](=O)[O-])ccc21 | inactive | inactive |  | -4.48% | inactive | inactive | inactive | -1.02% | -5.72% | inactive | -0.914% | inactive |  | inactive
5 | CCCCC(CC)CNCC(CC)CCCC (stereo unspecified) | inactive | inactive |  | -0.499% | inactive | inactive | inactive | 3.58% | -4.58% | inactive | -1.1% | inactive | inactive | 
6 | O=P(O)(OCc1ccccc1)OCc1ccccc1 | inactive | inactive |  | 1.76% |  | inactive | inactive | 2.28% | -11.9% | inactive | 3.16% | inactive | inactive | 
7 | O=C(O)CNC(=O)c1ccc(CO)o1 | inactive | inactive | -1.34 | -5.12% | inactive | inactive | inactive | -15.7% | -5.2% | inactive | -7.08% | inactive |  | 
8 | CC1CCCO1 (stereo unspecified) | inactive | inactive |  | 0.088% | inactive | inactive | inactive | -3.62% | -15.7% | inactive | -1.92% | inactive | inactive | 
9 | Nc1nc(CC(=O)O)cs1 | inactive | inactive | -0.467 | 1.57% | inactive | inactive | inactive | 4.24% | -0.757% | inactive | -3.19% | inactive |  | 
10 | c1ccc2n[nH]nc2c1 | inactive | inactive | 0.556 | -6.33% | inactive | inactive | inactive | 3.37% | -14.1% | inactive | -4.36% | inactive |  | 
11 | CCCCCCC(=O)O | inactive | inactive | 0.903 | 14.5% | inactive | inactive | inactive | -2.08% | -7.36% | inactive | -2.97% | inactive |  | 
12 | NC=O | inactive | inactive | 1.58 | -1.01% | inactive | inactive | inactive | 6.13% | -0.0358% | inactive | -1.14% | inactive |  | 
13 | CCCCCCCCCCCCC1CO1 (stereo unspecified) | inactive | inactive | 0.974 | -4.01% | inactive | inactive | inactive | 1.04% | -4.83% | inactive | 4.9% | inactive |  | 
14 | C=Cc1ccc(C=C)cc1 | inactive | inactive | 7.35 | -4.42% | inactive | inactive | inactive | -7.35% | -2.33% | inactive | -2.76% | inactive |  | inactive
15 | Cc1cc(C)cc(O)c1 | inactive | inactive |  | -2.86% | inactive | inactive | inactive |  | -5.39% | inactive | -0.901% | inactive | inactive | 
16 | C1CCCC1 | inactive | inactive | 0.0008 |  | inactive | inactive | inactive | -4.11% | 0.668% | inactive | -1.32% | inactive |  | inactive
17 | O=Cc1cccc(Br)c1 | inactive | inactive | 0.191 | -2.07% | inactive | inactive | inactive | 0.536% | 1.54% | inactive | 5.18% | inactive |  | inactive
18 | O=[N+]([O-])c1ccc(NCCO)c(OCCO)c1 | inactive | inactive |  | -4.01% |  | inactive | inactive | 6.98% | -2.57% | inactive | -2.89% | inactive | inactive | 

Row | Compound | Potency [1] | Potency [2] | activation [3] [%] | max response [4] | Potency [5] | outcome [6] | Potency [7] | max response [8] | max response [9] | Potency [10] | max response [11] | outcome [12] | Potency [13] | Potency [14]
19 | C=C(C)C(=O)OCCCCCCCCCC | inactive | inactive | -0.81 | -0.186% | inactive | inactive | inactive | -0.733% | -5.31% | inactive | 3.26% | inactive |  | inactive
20 | N#CC1(O)CCCCC1 | inactive | inactive | 2.1 | -1.44% | inactive | inactive | inactive |  | 1.77% | inactive | 2.59% |  |  | inactive
21 | CCCCCCCCC/C=C/CC1CC(=O)OC1=O (stereo unspecified) | inactive | inactive | 0.696 | 0.153% |  | inactive | inactive | -4.85% | 0.292% | inactive | -1.93% | inactive |  | inactive
22 | CCCCCNCCCCC | inactive | inactive |  |  | inactive | inactive | inactive | -0.347% and -3.31% | 0.935% and 1.64% | inactive | 7.61% and 1.33% | inactive |  | inactive
23 | CN(C)CCCCl | inactive | inactive |  | -1.33% | inactive | inactive | inactive | 19.9% |  | inactive | 3.08% | inactive | inactive | 
24 | OC1CCCC1 | inactive | inactive | -0.947 | 1.11% | inactive | inactive | inactive | -3.18% | 3.74% | inactive | -2.46% | inactive |  | inactive
25 | CCCCC(CC)C(=O)O (stereo unspecified) | inactive | inactive |  |  | inactive | inactive | inactive | -5.11% | -7.06% | inactive | 1.13% | inactive | inactive | 
26 | COc1cccc(N)c1 | inactive | inactive |  |  | inactive | inactive | inactive | 10.6% | -0.119% | inactive | 12.1% | inactive | inactive | 
27 | Cc1ccc(Cl)cc1 | inactive | inactive |  | -0.102% | inactive | inactive | inactive |  | -4.66% | inactive | -4.31% | inactive | inactive | 
28 | ClC/C=C/CCl | inactive | inactive |  | 1.16% |  | inactive | inactive | -6.38% |  | inactive | 5.09% | inactive | inactive | 
29 | C1CCC2OC2C1 (stereo unspecified) | inactive | inactive |  | -2.34% | inactive | inactive | inactive | -3.72% |  | inactive | -4.14% | inactive | inactive | 
30 | CCN(C(=O)N(CC)c1ccccc1)c1ccccc1 | inactive | inactive |  | -4.39% | inactive | inactive | inactive | -10.4% | -19.1% | inactive | -2.68% |  | inactive | 
31 | CSc1ccc(C=O)cc1 | inactive | inactive | 0.018 | -3.7% | inactive | inactive | inactive | -8.76% | 8.71% | inactive | 9.01% | inactive |  | 
32 | Cc1cc(C)cc(N)c1 | inactive | inactive |  | -1.33% | inactive | inactive |  | -5.34% |  | inactive | 9.8% | inactive | inactive | 
33 | Fc1ccccc1 | inactive | inactive |  | 1.57% | inactive | inactive | inactive |  | 9.93% | inactive | 3.18% | inactive | inactive | 
34 | S=C([S-])NCCNC(=S)[S-].[Zn+2] | inactive | inactive |  | -15.1% and -9.87% and -6.7% | inactive |  | inactive | -3.47% and -31.7% and -9.84% | 1.36% and -44.1% and -10.7% | inactive | -5.53% and -7.82% and -4.11% |  | inactive | 
35 | O=[N+]([O-])c1cccc(C(F)(F)F)c1 | inactive | inactive | 0.319 | 2.74% | inactive | inactive | inactive | 14.6% | 0.368% | inactive | -1.97% | inactive |  | inactive
36 | Cc1ccc2c(c1[N+](=O)[O-])C(=O)c1ccccc1C2=O | 1880 nM (active) | 1330 nM (active) |  | -3.62% | inactive |  | inactive | -12.9% |  | inactive | 5.79% |  | inactive | 
